# In all, about 52,000 compounds went through this assay and about 1,700 (3.3%) were called active. This is one part of a sample in which actives are shown more often than they occur. Values without a mark were called inactive. Cut-off read from the data, not from the text of the source: active = survival mostly below about 52% (no sharp cut-off); inactive = mostly above about 56%.
# Tested on: Wild type
# Experiment: S. aureus survival, RN4220 and DeltatarO strains – OD600, teichoic acid synthesis inhibitors, primary screen (AID 463173)
# Conditions: S. aureus RN4220 wild type/DeltatarO growth, OD600, 18 h, hits give low values, screened at 18.75 µg/mL (by protocol)
row,Structure (SMILES),survival
1,COc1ccc(C2C=C(c3ccc(F)cc3)Nc3nc(-c4ccc(Cl)cc4)nn32)cc1 (stereo not drawn),105%
2,CCc1ccc2ncc3c(-c4ccc(C)cc4)nn(CC(=O)NCc4ccccc4)c3c2c1,65%
3,Cc1cccc(Cc2c(C)nc3nc(SCc4ccccc4C)nn3c2C)c1,87%
4,COc1cccc2cc(-c3nc(Nc4cccc(C)c4C)sc3C)c(=O)oc12,65%
5,COC(=O)c1ccc([C@@H]2Nc3c(cccc3C(F)(F)F)[C@@H]3C=CC[C@@H]32)cc1,3% (active)
6,COc1ccc(N2CCN(C(=O)CCS(=O)(=O)c3cc4c(cc3Cl)NC(=O)CO4)CC2)cc1,85%
7,CCn1c(C(=O)NCc2ccccc2C)cc2oc3ccccc3c21,15%
8,CCCCC(=O)OC1=C(C(=O)c2ccccc2)N(C)S(=O)(=O)c2ccccc21,108%
9,Cc1ccc2nc(CSc3nnc(NC(=O)CC(C)C)s3)cc(=O)n2c1,60%
10,Cc1cc(C)cc(NC(=O)Cc2c(C(=O)O)c(C)cn2C)c1,47%
11,CCOc1ccccc1NC(=O)CN(c1cc(C)cc(C)c1)S(=O)(=O)c1c(C)nn(C)c1C,69%
12,Cc1cccc(C)c1Nc1c(-c2ccccc2Cl)nc2cnccn12,123%
13,Cc1ccc(-c2nc(NC(=O)CSc3cc(C)c4ccccc4n3)ns2)cc1,71%
14,Fc1ccc(Nc2ncnc3onc(-c4ccc(Cl)cc4)c23)cc1Cl,71%
15,COc1ccc(CNC(=O)CCn2nc(C)c3c(C)n(-c4ccccc4)nc3c2=O)cc1OC,-2% (active)
16,CCOC(=O)c1ccccc1NC(=O)c1cc2ccc3cccnc3c2[nH]1,121%
17,CN(c1ncnc2onc(-c3cccc(Cl)c3)c12)C1CCCCC1,-1% (active)
18,Cc1ccc(CNC(=O)CSc2n[nH]c(-c3ccc(F)cc3)n2)cc1,124%
19,COc1cc(NC(=O)c2cc3c(s2)-c2ccccc2OC3)cc(OC)c1OC,53%
20,O=C(COCc1cc(-c2cccs2)on1)Nc1ccc(OC(F)(F)F)cc1,124%
21,CCOc1ccc(NC(=O)C2CCN(S(=O)(=O)c3c(C)noc3/C=C/c3ccco3)CC2)cc1,73%
22,O=S1(=O)C=C(Sc2nc3ccccc3s2)c2ccccc21,0% (active)
23,Cc1ccc(NC(=O)c2oc3ccccc3c2NC(=O)C2CCCCC2)cc1,4% (active)
24,CC(=O)c1sc(NC(=O)c2c(-c3ccccc3)c(-c3ccccc3)nn(C)c2=O)nc1C,54%
25,CC(C)c1ccc2oc(-c3ccc(NC(=O)c4cccc(Br)c4)cc3)nc2c1,70%
26,COc1ccc(N2CCN(C(=O)CNS(=O)(=O)c3ccc(Br)s3)CC2)cc1,61%
27,Cc1nc2ccc(S(=O)(=O)NC(C(=O)NCc3ccc(Cl)cc3)C(C)C)cc2s1 (stereo not drawn),133%
28,Cc1csc2nc(-c3cccc(NC(=O)C(C)C)c3)cn12,80%

# — PubChem BioAssay AID463173 (ICCB-Longwood Screening Facility, Harvard Medical School, 2010)
